# Compound activity: PubChem BioAssay, National Center for Advancing Translational Sciences (NCATS)
# Sfp PPTase inh: qHTS Assay for Inhibitors of Bacillus subtilis Sfp phosphopantetheinyl transferase (PPTase). Biochemical Sfp PPTase activity, qHTS. Potency, µM, inactives show largest response in the series, negative = inhibition, actives largely listed as inhibitors. actives 3.5% (n = 310,000). AID 1490, 2009; active = well fitted curve in the direction sought with a large enough effect; inconclusive = small, poorly fitted or top-dose-only effect, or another doubt; inactive = no such curve, though single readings can be large; an effect the other way counts as inactive or inconclusive;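 note: the enzyme is Sfp with the accession as filed and its product quenches rhodamine fluorescence; potency is the fitted concentration of half-maximal effect; 0% = enzyme reaction without inhibitor and -100% = no enzyme wells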
#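 Reaction rates are the 30-min fluorescence difference (ex 525, em 598 nm) in wells containing 15 nM Sfp, 5 uM rhodamine-CoA and 12.5 uM BHQ-2-YbbR at pH 7.6 with 10 mM MgCl2.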
# ALDH1A1 inh: qHTS Assay for Inhibitors of Aldehyde Dehydrogenase 1 (ALDH1A1); Potency, µM (series often up to 75.3 µM), for the others: top-dose activity, negative = inhibition, actives largely listed as inhibitors; Aldehyde dehydrogenase 1A1 (Homo sapiens), P00352; Purified ALDH1A1, NADH fluorescence, propionaldehyde substrate; actives 7.3% (n = 220,000);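 note: potency is the fitted concentration of half-maximal effect; plate controls were no enzyme wells and a reference inhibitor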
# FBPA coupling cs: qHTS Assay for Inhibitors of Fructose-1,6-bisphosphate Aldolase from Giardia Lamblia: Coupling assay counterscreen | coupling enzyme system counterscreen, AmpLite Red fluorescence | activity change, negative = inhibition, % at 58.2 µM, hits read low | actives 0.67% (n = 290,000) | AID 2472, 2010; in the data active = activity change below about -30%
#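 Compounds tested against the coupling enzymes alone at 57.5 uM final; readout was AmpLite Red fluorescence (525/598 nm) after 20 min at RT.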
# NPSR antag: qHTS Assay for Antagonists of the Neuropeptide S Receptor: cAMP Signal Transduction; CHO-NPSR cells, cAMP TR-FRET, antagonist mode; Potency, µM (titrated, usually from 38.3 µM), inactives show at the top dose activity change, negative = inhibition, usual class: inhibitors; actives 1% (n = 220,000); AID 1461, 2008; active = well fitted curve in the direction sought with a large enough effect; inconclusive = small, poorly fitted or top-dose-only effect, or another doubt; inactive = no such curve, though single readings can be large; an effect the other way counts as inactive or inconclusive; note: potency is the fitted concentration of half-maximal effect; nearly all actives have a fitted effect of over 50% in size
# JMJD2E inh: qHTS Assay for Inhibitors of Human Jumonji Domain Containing 2E (JMJD2E); Lysine-specific demethylase 4E (Homo sapiens), B2RXH2; JMJD2E catalytic domain, FDH-coupled NADH fluorescence (FDH is formaldehyde dehydrogenase); Potency, µM (top dose mostly 57.1 µM), inactives show top-dose activity change, negative = inhibition, hits mostly inhibitors; actives 1.6% (n = 230,000); AID 2147, 2009;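 note: potency is the fitted concentration of half-maximal effect; 0% = wells with enzyme and -100% = buffer wells without enzyme; nearly all actives have a fitted effect of over 50% in size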
# Target sequence (B2RXH2 1-337 limits assumed): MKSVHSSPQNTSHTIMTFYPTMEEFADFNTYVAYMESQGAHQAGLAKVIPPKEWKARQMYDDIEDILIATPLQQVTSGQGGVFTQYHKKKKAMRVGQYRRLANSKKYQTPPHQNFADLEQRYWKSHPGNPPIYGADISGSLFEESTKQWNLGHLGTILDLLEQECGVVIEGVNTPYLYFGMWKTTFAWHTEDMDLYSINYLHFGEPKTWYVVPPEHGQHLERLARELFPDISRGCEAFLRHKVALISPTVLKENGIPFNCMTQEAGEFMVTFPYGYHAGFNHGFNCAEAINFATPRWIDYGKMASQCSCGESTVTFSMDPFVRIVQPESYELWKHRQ
# RGS12 GoLoco inh: qHTS Assay for Inhibitors of RGS12 GoLoco Motif Activity (Red Fluorophore) | Guanine nucleotide-binding protein G(i) subunit alpha-1 (Homo sapiens), P63096 | Gai1:RGS12 GoLoco peptide FP, rhodamine, 10 min | Potency, µM (highest dose often 61.6 µM), inactives show at the top dose activity, negative = inhibition, hits mostly inhibitors | actives 0.44% (n = 230,000); active = well fitted inhibition curve with a large enough effect, not every such curve was filed as active; inactive = no such curve, though single readings can be large or run the other way; note: potency is the fitted concentration of half-maximal effect; nearly all actives have a fitted effect of over 30% in size
# Target sequence (P63096 whole entry, looked up): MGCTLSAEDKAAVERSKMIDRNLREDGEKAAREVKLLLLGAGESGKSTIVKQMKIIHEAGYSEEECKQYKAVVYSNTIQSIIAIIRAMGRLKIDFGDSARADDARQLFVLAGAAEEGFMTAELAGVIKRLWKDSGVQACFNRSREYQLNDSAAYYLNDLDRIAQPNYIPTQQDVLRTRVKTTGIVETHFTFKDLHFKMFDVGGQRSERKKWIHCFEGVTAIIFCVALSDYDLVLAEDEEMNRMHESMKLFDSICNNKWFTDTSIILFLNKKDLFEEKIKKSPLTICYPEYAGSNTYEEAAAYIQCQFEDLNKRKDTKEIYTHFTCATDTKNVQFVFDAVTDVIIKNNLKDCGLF
# * = called active by the depositor; u = inconclusive; x = not tested or not shown; [ ] = remark or other dose. Sampled rows, rich in hits. Any-hit rate of the full collection: about 8.5%. Unless noted, calls come from the whole dose curve; as a rule, active = well fitted inhibition curve with a large enough effect (not every such curve was filed as active); inconclusive = small, poorly fitted or top-dose-only effect, or another doubt; inactive = no such curve, though single readings can be large or run the other way. Unless noted, % is set by controls: 0 for no effect and ±100 for the full control effect.
SMILES,Sfp PPTase inh,ALDH1A1 inh,FBPA coupling cs,NPSR antag,JMJD2E inh,RGS12 GoLoco inh
C/C(=N\NC(N)=O)C1(C)CCCCC1,13.0%,25.1µM*,7.2,-1.3%[46.1 µM],-4.1%,0.6%
CC(NC(=O)c1ccc(Br)o1)c1ccccc1 (configuration not stated),11.4%,u,-1.9,4.5%,-0.3%,8.6%
Cn1cccc1-c1cc(C(=O)O)[nH]n1,44.7µM*,13.1%,-8.0,3.6%[46.1 µM],-3.9%,2.3%
CO/N=C/NC(=O)N1OC[C@@H]2COc3ccc4ccccc4c3[C@@H]21,5.5%,-2.0%,1.3,-13.5%[46.1 µM],4.2%,2.6%
O=C1C=C(Nc2cccc3cccnc23)c2ccccc2C1=O,-24.6%,x,-64.5*,x,x,x
CC1CCc2c(sc(NC(=O)CSc3nnc(-c4ccccc4)o3)c2C#N)C1 (configuration not stated),-6.7%,-10.1%,3.0,-59.3%,-12.4%,8.3%
Cc1occc1C(=O)NNC(=O)c1ccccc1[N+](=O)[O-],2.1%,x,x,x,x,x
Cc1ccc(NC(=S)N/N=C/c2ccc([N+](=O)[O-])s2)cc1,-22.0%,11.2µM*,-5.4,-37.1%,0.1%,134.7%
CCN1CCN(c2cc(C)c3cc(NC(=S)N4CCCC(C)C4)ccc3n2)CC1 (configuration not stated),7.5%,u,-3.4,-13.8%,u,-2.9%
O=C(O)c1ccccc1C(=O)c1ccc2c(c1)N(Cc1ccc(Cl)c(Cl)c1)C(=O)CO2,8.2%,6.2%,-20.3,-43.6%,-24.5%,7.0%
C/C(Cl)=C/Cn1c(SCc2ccc(Cl)cc2)nc2c1c(=O)[nH]c(=O)n2C,18.3%,u,-0.1,-10.5%[46.1 µM],9.7%,-3.5%
Cc1ccc(NC(=O)c2nn(C34CC5CC(CC(C5)C3)C4)cc2[N+](=O)[O-])cc1,19.0%,0.0282µM*,0.3,u,2.7%,-4.8%
CCOC(=O)C1CCN(C(C)=C2C(=O)c3ccccc3C2=O)CC1,-7.9%,17.8µM*,-2.3,4.4%[46.1 µM],0.9%,0.8%
N#Cc1nccnc1S(=O)(=O)c1cccs1,7.08µM*,0.447µM*,-0.8,u,-14.9%,-15.1%
CCOc1ccc(OCCCN(C)C)cc1,u,14.1µM*,-2.9,6.3%[46.1 µM],u,-17.6%
Cc1cc2c(c(=O)n1CC1CCCO1)C(c1ccc3c(c1)OCO3)C(C#N)=C(N)O2 (configuration not stated),u,11.2µM*,2.3,-9.0%[46.1 µM],-1.9%,14.3%
CCCCCCCCN1C(=O)C(O)=C(C(C)=O)C1c1ccccn1 (configuration not stated),-0.9%,-2.7%,-1.2,-7.1%[46.1 µM],-25.7%,8.2%
CN(C)c1ccc(CNC(=O)C2(C)C=CCN2C(=O)c2ccccc2)cc1 (configuration not stated),-1.6%,17.8µM*,-0.6,x,u,1.9%
S=c1[nH]nc(-c2cccnc2)o1,56.2µM*,-10.7%,2.2,-12.6%[46.1 µM],-9.1%,0.6%
O=C1C(=O)N(Cc2cccc([N+](=O)[O-])c2)c2ccccc21,4.9%,0.0501µM*,-4.2,14.8%,4.6%,-5.3%
CC(=O)N1CCC2(CC1)CCN(c1ccc(-c3ccccc3)cc1)CC2,56.2µM*,u,2.2,x,x,17.7%
CCn1c(CNc2ccc(OC)cc2)nnc1SCC(=O)Nc1ccc(F)cc1,6.5%,-2.9%,7.0,-4.4%[46.1 µM],1.8%,3.6%
CC1(C)Cc2c(sc(NC(=O)C(=O)N3CCCCC3)c2C(=O)O)CO1,-7.2%,x,x,x,x,x
O=c1[nH]c(CN2CCN(S(=O)(=O)c3ccc4ccccc4c3)CC2)nc2ccccc12,-5.9%,11.6%,-0.2,-25.9%,u,-0.4%
C(=N\N1CCN(c2ccccn2)CC1)/c1ccco1,-0.9%,17.8µM*,0.6,5.8%,-8.1%,-3.6%
SMILES,Sfp PPTase inh,ALDH1A1 inh,FBPA coupling cs,NPSR antag,JMJD2E inh,RGS12 GoLoco inh
Fc1ccc(COc2ccccc2C(=S)N2CCCC2)cc1,u,7.94µM*,-0.2,-15.2%,-5.5%,4.4%
COc1cc(/C=C/C(=O)O)cc2c1OCCO2,20.0%,u,2.6,2.3%,u,10.5%
O=c1c2c(nc3n1CCCCC3)-c1ccccc1CC21CCCC1,1.4%,0.631µM*,7.6,u,-2.7%,5.0%
CCN(C(C)=O)c1ccc(Oc2nc(OC)cc(OC)n2)cc1,-34.0%,-6.2%,2.8,14.6%,-13.3%,-8.1%
CC1(C)Cc2c(sc(NC(=O)C(=O)N3CCCC3)c2C#N)CO1,u,x,0.0,x,x,x
COc1ccccc1N1CCN(C(=O)c2ccc3nc(-c4ccco4)c(-c4ccco4)nc3c2)CC1,-7.2%,12.6µM*,0.5,-22.0%,u,6.4%
CC(Oc1ccccc1)C(=O)Nc1ccc(NC(=O)c2ccccc2)cc1 (configuration not stated),15.4%,x,-0.3,x,x,x
CCOC(=O)c1cc(CC)sc1NC(=O)CN1CCN(C(=O)c2ccco2)CC1,39.8µM*,x,x,x,x,x
CC(C(=O)N(C)C1CCS(=O)(=O)C1)N1C(=O)/C(=C/c2ccc(F)cc2)SC1=S (configuration not stated),50.1µM*,x,x,x,x,x
Cc1ccc(S(=O)(=O)N2CCCC(C(=O)N(Cc3cccs3)C3CC3)C2)cc1 (configuration not stated),10.8%,7.08µM*,2.5,u,-6.0%,-2.7%
O=S(=O)(c1ccccc1)N1CCC2(CCN(c3cccc(-c4ccccc4)c3)CC2)CC1,1.5%,u,0.4,x,x,118.0%
Cc1cccc(C)c1NC(=S)NNc1ncc(C(F)(F)F)cc1Cl,16.5%,u,5.0,-2.2%[46.1 µM],2.0%,6.6%
CCCc1nc2sc3c(SCC(=O)NCc4ccco4)ncnc3c2c2c1CCC2,50.1µM*,25.1µM*,1.9,-1.7%[46.1 µM],u,-2.8%
CC1Cc2ccccc2N1C(=O)CSc1nnc(-c2ccccc2)c(-c2ccccc2)n1 (configuration not stated),8.1%,-9.5%,-0.3,-27.5%[46.1 µM],-3.6%,12.1%
COC(=O)c1ccc(Cn2nc(-c3cc(C)ccc3C)ccc2=O)cc1,-22.8%,x,1.3,x,x,x
Cc1nc(S(=O)(=O)Nc2ccccc2C(=O)NCC2CC2)cn1C,8.0%,x,1.2,7.5%,u,1.5%
CC(C)c1ccc2[nH]c3nc(SCC(=O)N4CCOCC4)nnc3c2c1,4.7%,u,0.7,-1.0%,2.8%,8.4%
O=c1cc(CN2CCN(C/C=C/c3ccccc3)CC2)c2cc(O)ccc2o1,8.8%,31.6µM*,0.5,u,-9.7%,12.2%
CNC(=O)C1(C(F)(F)F)CC(CCCO)CCCO1 (configuration not stated),-9.9%,x,0.9,x,x,x
